Compound activity deposited in PubChem BioAssay by several laboratories.
PLCb3 inh = human PLC-beta3 inhibitors, primary screen, biochemical, fluorescence | Purified PLC-beta3, fluorogenic substrate | inhibition, % at 12.2 µM | actives 0.18% (n = 370,000) | AID 720704, 2013;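 note: 0% = median of compound wells on plate and 100% = full blocker control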
FAS-TE inh = FAS thioesterase domain inhibitors, primary screen, biochemical, fluorescence intensity, uHTS; AID 602261, 2012; actives 0.67% (n = 360,000); recombinant FAS-TE, OMFH fluorogenic substrate, fluorescence endpoint; inhibition, % at 15 µM;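 active = compounds whose normalised, plate-corrected inhibition of enzyme fluorescence in the single-dose primary screen is 50% or more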;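 note: 0% = DMSO with enzyme and 100% = substrate without enzyme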
PLCg1 inh = PLC-gamma1 enzyme inhibitors, primary screen, biochemical, fluorescence, purified enzyme; inhibition, % at 12.2 µM; 1-phosphatidylinositol 4,5-bisphosphate phosphodiesterase gamma-1 (Homo sapiens), P19174; actives 0.84% (n = 370,000); fluorogenic substrate; in the data active = inhibition above about 9.5%
H9c2 protect = cardioprotection against H2O2-induced cell death, primary screen, uHTS, H9c2 cells, ATPLite luminescence. AID 588492, 2011. H9c2 cardiomyocytes, H2O2 injury protection, 2 h. actives 0.63% (n = 360,000). protection from H2O2 cell death, % at 20 µM;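 active = compounds giving at least 50% protection of heart cells from peroxide-induced death in the single-dose screen, raw or plate-pattern-corrected value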;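 note: 0% = DMSO wells with peroxide and 100% = DMSO wells without peroxide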
PLCgamma1 ctr = PLC-gamma1 enzyme inhibitors, counter-screen for PLC-beta3 inhibitor project, biochemical, fluorescence. shares compounds with PLCg1 inh. purified PLC-gamma1, fluorogenic substrate. inhibition, % at 12.3 µM. actives 3.1% (n = 3,300); in the data active = inhibition above about 9.5%
PLCb3 confirm = PLC-beta3 inhibitor confirmation, biochemical, fluorescence, purified enzyme; actives 1% (n = 3,300); shares compounds with PLCg1 inh; fluorogenic substrate fluorescence; inhibition, % at 12.3 µM; AID 743261, 2014
* hit, by the source's call; / = not tested or not shown. An excerpt weighted towards active compounds, which were near 2.2% of everything screened. Cut-off read from the data, not from the text of the source, unless noted: active = inhibition above about 11%; inactive = the rest.

SMILES	PLCb3 inh	FAS-TE inh	PLCg1 inh	H9c2 protect	PLCgamma1 ctr	PLCb3 confirm
O=C(CNC(=O)C12CC3CC(CC(C3)C1)C2)OCc1ccc(F)cc1Cl	1.4	13.4	2.4	7.1	/	/
O[C@H](COc1ccccc1)CN1CCC(C(O)(c2ccccc2)c2ccccc2)CC1	11.9*	/	5.4	/	-3.5	-1.2
O=C(O)c1ccc(-c2nnn(Cc3ccccc3F)n2)cc1	-0.5	-4.3	10.9*	-4.9	-4.7	-2.9
CN1CC(=O)N(CC(=O)Nc2ccc(N(C)C)cc2)c2ccccc2C1=O	4.9	-8.0	13.1*	5.9	-0.4	-3.8
Cn1cnnc1SCC(=O)n1c2ccccc2c2ccccc21	7.9	-0.3	13.7*	-9.8	-10.2	-5.9
N#Cc1c(C(F)(F)F)cc(-c2ccc(F)cc2)nc1SCC(=O)O	-7.0	17.2	-6.5	-0.5	/	/
CC(c1nnc(SCn2nnc3ccccc3c2=O)n1-c1ccc(Cl)cc1)N(C)C (stereo unspecified)	12.1*	-6.0	3.3	2.2	-3.0	1.8
O=C(NNC(=O)c1ccccc1O)c1ccc(NS(=O)(=O)c2ccc(F)cc2)cc1	-11.0	5.9	-2.9	34.4	/	/
CC(C)CNC(=O)CSc1n[nH]c(=O)n1CCc1ccccc1	-2.0	-4.5	13.3*	1.6	-1.5	-2.4
CCOC(=O)CC1(C)Oc2ccccc2N1S(=O)(=O)c1ccc(C)cc1 (stereo unspecified)	3.8	/	9.8*	/	-1.4	-4.5
COc1ccc(NC(=S)N(CCO)Cc2ccccc2)cc1	/	-11.5	/	-2.4	/	/
CC(C)C12CN3CC(C(C)C)(CN(C1)C3c1ccc3c(c1)OCO3)C2=O (stereo unspecified)	12.3*	16.8	7.1	0.5	-6.5	-1.9
CC(C)N1CCN(c2ccc(OCC3COC(Cn4cncn4)(c4ccc(Cl)cc4Cl)O3)cc2)CC1 (stereo unspecified)	8.7	-4.9	9.8*	-10.0	1.6	-0.4
O=C(NCC(=O)N(Cc1ccccc1)C(C(=O)NCC1CCCO1)c1ccccc1)c1ccco1 (stereo unspecified)	-7.9	-5.6	0.6	33.3	/	/
C[C@@H]1CN([C@@H](C)CO)C(=O)c2cccc(NC(=O)Nc3cccc4ccccc34)c2O[C@H]1CN(C)S(=O)(=O)c1ccc(Cl)cc1	-18.5	/	-15.0	/	/	/
COc1cc(/C=N/Nc2ccc([N+](=O)[O-])cc2S(=O)(=O)N2CCOCC2)cc(OC)c1OC	5.2	46.4	3.3	-2.1	/	/
CCOC(=O)[C@]12CCCC=C1N(CCCOC)C(=O)[C@@H]2CC(=O)NCc1ccc(C)o1	3.4	/	10.0*	/	6.4	0.1
CC1(Cc2ccc(F)cc2)C(=O)Nc2ccc(S(=O)(=O)NC3CCCCC3)cc21 (stereo unspecified)	10.8*	15.0	6.4	-7.1	-9.2	-2.5
O=C(NCc1cccnc1)c1cc([N+](=O)[O-])ccc1N1CCOCC1	-4.8	-1.1	-0.5	-3.2	/	/
COc1ccc(OC)c(CNn2c(-c3cccc(C)c3)nc3ccccc3c2=O)c1	-7.0	14.4	-1.3	9.7	/	/
COc1ccccc1NS(=O)(=O)c1cc(NC(=O)CNC(=O)c2ccccc2)ccc1C	3.9	-6.2	10.9*	10.2	-6.5	-4.0
COc1ccc(CNC(=O)C[C@H]2C[C@H](C(=O)N3CCOCC3)[C@@]3(CCC4CCCC4)c4[nH]c5cc(-c6ccco6)ccc5c4CCN3C2=O)cc1OC	-358.2	36.3	-285.5	-11.8	/	/
O=C1CS(=O)(=O)c2ccccc2N1	-3.8	-10.3	23.6*	1.8	21.4*	2.0
COC(=O)[C@]12C[C@H](CC(=O)N3CCN(C(=O)C4CC4)CC3)C(=O)N(Cc3ccco3)C1=C[C@H](C(C)(C)C)O[C@@H]2C	0.8	/	9.1	/	/	/
COc1ccc(C2=NN(C(=O)CSc3ncccn3)C(c3ccc(C)cc3)C2)cc1 (stereo unspecified)	1.3	22.2	-0.1	-3.1	/	/
SMILES	PLCb3 inh	FAS-TE inh	PLCg1 inh	H9c2 protect	PLCgamma1 ctr	PLCb3 confirm
O=C(CN1CCCC1)NCC12CC3CC(CC(C3)C1)C2	8.2	-4.0	10.5*	2.7	-1.3	1.5
CC(C)(C)N(NC(=O)Nc1ccccc1)C(=O)c1ccccc1	8.4	-13.1	12.8*	7.6	-4.0	1.7
N=C(N)SCc1ccccn1	-3.0	-6.3	0.7	2.0	/	/
CC(=O)N1CCc2ccccc2C1CC(=O)O (stereo unspecified)	-0.6	-6.8	11.3*	2.3	6.6	-0.3
CCc1ccccc1NC(=O)[C@@H]1CCCN1S(=O)(=O)c1cccc2cccnc12	6.8	/	-2.0	/	/	/
Cc1nc(NCCOc2ccccc2)sc1C(=O)Nc1ccccc1	5.6	2.8	12.1*	0.0	0.9	-0.2
O=C(CSCc1ccccc1)Nc1cccc(F)c1	9.0	-0.1	11.2*	-9.7	3.8	7.6
CCS(=O)(=O)N1CCC(C(=O)NCCCN2CCC(Cc3ccccc3)CC2)CC1	1.5	-6.6	11.0*	-0.1	-2.1	-1.6
O=C1[C@@H]2[C@H](Cc3ccc(O)cc3)N[C@]3(C(=O)Nc4ccccc43)[C@@H]2C(=O)N1c1ccc(F)cc1	-0.2	-0.7	4.3	2.1	/	/
C[C@H]1COc2cc(N3CCCC3)ccc2S(=O)(=O)N1C	-2.2	/	1.4	/	/	/
CO/N=C/C(C#N)=C/c1ccc(OC)cc1	7.3	-1.4	14.7*	-8.6	-1.9	1.3
O=C(Cn1nc(-c2ccco2)ccc1=O)Nc1cc(Cl)ccc1Cl	-330.6	29.2	-216.5	-2.9	/	/
Cc1cccc(NC(=O)CSCC(=O)Nc2cccc3ncccc23)c1	-15.1	-10.2	-8.0	1.1	/	/
COc1ccc(C(=O)N[C@H](C(=O)NCC2CCCCC2)C(C)C)cc1	1.7	-3.1	11.7*	-5.6	-12.2	-9.9
O=C1N/C(=N/NC(=O)c2cccc3ccccc23)S/C1=C\c1ccccc1OCc1ccccc1	-39.3	28.2	-31.6	44.6	/	/
NCCC(=O)NC[C@H]1O[C@@H](n2cnc3c(N)ncnc32)[C@H](O)[C@@H]1O	3.0	-9.4	2.2	11.6	/	/
Cc1cccc(C(=O)Oc2ccc(/C=N/NC(=O)c3ccc(O)cc3)cc2)c1	3.6	2.8	6.7	48.3	/	/
CCS(=O)(=O)c1nc(S(=O)(=O)c2ccc(C)cc2)c(N2CCN(C)CC2)s1	-4.7	-5.1	9.8*	1.0	-0.2	-0.8
CC(C)(C)NC(=O)C(c1cccnc1)N(C(=O)c1cccs1)c1ccc(C(C)(C)C)cc1 (stereo unspecified)	0.4	/	3.3	/	/	/
Clc1nc(-c2ccccc2)ncc1Oc1ccccc1	-2.5	21.8	1.8	-3.7	/	/
C[C@@]12C(=O)N(c3ccc(Cl)cc3)C(=O)N1[C@@H]1c3ccccc3OC[C@@H]1[C@H]2c1ccccc1	2.1	32.3	5.3	12.9	/	/
Cc1[nH]n(S(=O)(=O)c2ccccc2)c(=O)c1N=Nc1cccc(Cl)c1	-10.0	10.5	-3.9	-7.1	/	/
